# Assay outcomes deposited in PubChem by National Center for Advancing Translational Sciences (NCATS).
# A selection: hits, their analogues and other compounds. The true share with any hit is near 12%.
# L3MBTL1 block: blocks human L3MBTL1; 230,000 tested, 0.66% active; AlphaScreen L3MBTL1–H3K9me1 peptide binding; Q9Y468; Potency, µM (doses to about 57.1 µM), for inactives: top-dose activity, negative = inhibition, hits mostly inhibitors; note: % is set by controls: 0 for no effect and ±100 for the full control effect; nearly all actives have a fitted effect of over 60% in size
#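 L3MBTL1 (50 nM) pre-complexed 30 min with biotinylated H3(1-15)K9me1 peptide (75 nM), then compounds added for 30 min at room temperature; AlphaScreen streptavidin donor/nickel chelate acceptor beads (10 ug/mL final) read after 30 min dark incubation.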
# HP1b chromo inh: HP1-beta chromodomain-methylated histone interaction inhibition | P83916 | AlphaScreen HP1-beta / biotin-H3K9me3 peptide binding | Potency, µM (series often up to 114 µM), for inactives: at the highest dose activity change, negative = inhibition, actives largely listed as inhibitors | 390,000 tested, 0.56% active | AID 540317; note: nearly all actives have a fitted effect of over 70% in size
#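 AlphaScreen: HP1-beta (50 nM) preformed 30 min with biotin-H3(1-18)K9me3 peptide (50 nM) in PBS pH 7.4, 0.01% Tween-20. Compound added for 30 min at RT, then streptavidin donor/nickel chelate acceptor beads (10 ug/mL) for 30 min.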
# G9a inh: G9a (human) methyltransferase inhibition | G9a H3K9 monomethylation, AlphaScreen, 2 h | Potency, µM (titrated, usually from 102 µM), without a hit: at the highest dose activity, negative = inhibition, hits mostly inhibitors | 350,000 tested, 8.8% active | AID 504332; note: % is set by controls: 0 for no effect and ±100 for the full control effect; nearly all actives have a fitted effect of over 75% in size
#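 G9a (20 nM) was preincubated 15 min with compound, then reacted 2 h at room temperature with 500 nM biotin-H3K9 peptide and 20 µM SAM. Monomethyl-H3K9 detected by AlphaScreen using anti-H3K9me1 antibody.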
# JMJD2A Tudor: blocks the human JMJD2A Tudor domain. 390,000 tested, 4.4% active. Potency, µM (titrated, usually from 114 µM), for inactives: at the highest dose activity change, negative = inhibition, usual class: inhibitors. AID 504339. AlphaScreen JMJD2A-Tudor / H3K4me3 peptide binding; note: % is set by controls: 0 for no effect and ±100 for the full control effect; nearly all actives have a fitted effect of over 50% in size
# Sfp inh: inhibitors of Bacillus subtilis Sfp phosphopantetheinyl transferase; 310,000 tested, 3.5% active; Biochemical Sfp PPTase activity, qHTS; Potency, µM, inactives show largest response in the series, negative = inhibition, hits mostly inhibitors;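 note: the enzyme is Sfp with the accession as filed and its product quenches rhodamine fluorescence; 0% = enzyme reaction without inhibitor and -100% = no enzyme wells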
#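 Fluorescence-quenching assay with 15 nM Sfp, 5 uM rhodamine-CoA and 12.5 uM BHQ-2-labelled ybbR peptide in pH 7.6 Hepes/MgCl2 buffer. Enzyme was pre-incubated with compound for 15 min at room temperature. Rate was taken from the 30-min fluorescence change (525/598 nm).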
# BAZ2B block: blocks human BAZ2B; Q9UIF8; AlphaScreen BAZ2B-H3K14Ac peptide displacement; Potency, µM (doses to about 114 µM), without a hit: at the top dose activity change, negative = inhibition, usual class: inhibitors; 360,000 tested, 4.4% active; AID 504333; note: % is set by controls: 0 for no effect and ±100 for the full control effect; nearly all actives have a fitted effect of over 60% in size
#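 Complex of BAZ2B and biotin-H3K14Ac (50 nM apiece) forms over 30 min at RT, then faces library compounds up to 110 uM for another 30 min; AlphaScreen beads added, 20 min dark incubation, luminescence read.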
# Starred values were filed as active, the others as inactive; ? = inconclusive; . = not tested or not shown; ! = not confirmed by another sample; [ ] = remark or other dose. Calls come from the whole dose curve; as a rule, active = well fitted curve in the direction sought with a large enough effect; inconclusive = small, poorly fitted or top-dose-only effect, or another doubt; inactive = no such curve, though single readings can be large; an effect the other way counts as inactive or inconclusive. Potency is the fitted concentration of half-maximal effect.
SMILES,L3MBTL1 block,HP1b chromo inh,G9a inh,JMJD2A Tudor,Sfp inh,BAZ2B block
COC(=O)N1CCC2(CC1)CN(C(=O)Nc1ccc(OC)cc1)C2,.,.,11.8%[12.7 µM],.,6.1%,.
C#CCOCCOCCOCCNc1nc(N2CCN(C(=O)[C@H](CCCCN)n3cc(CN)nn3)CC2)nc(N2CCN(C(=O)[C@H](CCC(=O)O)n3cc([C@@H](N)CCCCN)nn3)CC2)n1,14.6%,32.2%,.,89.1µM*,.,.
O=C(CN1C(=O)NC2(CCCC2)C1=O)OCc1cc(=O)n2cc(Br)ccc2n1,-7.5%,?,?,50.1µM*,8.9%,?
COc1ccc(CNC(=O)CN(C)Cc2ccc(C(C)(C)C)cc2)cc1,.,?,39.8µM*,2.82µM*,?,22.4µM*
O=C(O)c1cccc(NC(=O)c2cccc(S(=O)(=O)Nc3cccc([N+](=O)[O-])c3)c2)c1,-0.4%,9.1%,-48.5%,-9.8%,13.2%,-38.9%
CN(Cc1ccc(F)cc1)C(=O)c1sccc1-c1ccccc1,.,53.6%,39.8µM*,27.2%,-8.9%,?
CC(C)(C)c1cc[n+](-c2[nH]c(=O)sc2/C=N/N=C(\[O-])c2cccnc2)cc1,.,36.9%,?,-15.9%,-15.2%,3.2%
Cc1cc(C)cc(NC(=O)Cn2c(=O)n(Cc3ccco3)c(=O)c3oc4ccccc4c32)c1,.,38.4%,0.9%[59 µM],-11.4%,.,-19.8%
CCOc1cc2[nH]c(=S)n(CCN3CCCCC3CC)c(=O)c2cc1OCC (configuration not stated),.,14.6%,56.2µM*,-33.1%,8.7%,1.7%
CN(C)c1ccc(-n2cc3c(=O)n(C)c(=O)n(C)c3c2)cc1,-28.3%,?,44.7µM*,?,4.8%,35.5µM*
COCCNC(=O)CCCn1c(SCC(=O)c2ccc(Br)cc2)nc2c(sc3ccccc32)c1=O,.,17.7%,3.8%[59 µM],-11.4%,.,-14.0%
Cn1ncc([N+](=O)[O-])c1C(=O)Nc1ccn(Cc2ccccc2F)n1,-2.3%,18.5%,21.2%[59 µM],-16.5%,11.3%,-27.9%
CN(C)/C=C1\NC(=S)N(c2ccc(Cl)cc2)C1=O,-7.9%,?,5.62µM*,44.7µM*,31.6µM*,?
COc1ccc(C2c3[nH]c4ccccc4c3C[C@H]3C(=O)N(C4CCN(Cc5ccccc5)CC4)CC(=O)N23)c(OC)c1 (some centres not stated),.,-16.0%,?,22.4µM*,15.7%,-37.0%
CC(=O)c1ccc(N2CCN(c3nc4c(S(=O)(=O)c5ccc(C)c(C)c5)nnn4c4ccc(Cl)cc34)CC2)cc1,.,14.9%,5.0%[59 µM],-9.5%,.,1.1%
CCN1C(=NCc2ccco2)N[C@@H](c2cccc(F)c2)C(C(=O)OC)=C1C,5.6%,47.1%,39.8µM*!,?,-4.8%,-38.6%
CC(=O)c1ccc(OCC(O)CN(C)Cc2cccs2)cc1 (configuration not stated),-15.0%,?,3.55µM*,7.94µM*,56.2µM*,50.1µM*
C[C@]1(OC(=O)/C=C/c2ccccc2)C[C@@H](O)[C@]2(O)C=CO[C@@H](O[C@@H]3O[C@H](CO)[C@@H](O)[C@H](O)[C@H]3O)[C@@H]21,-8.5%,53.6%,17.8µM*,-7.6%,.,4.2%
S=c1[nH]nc(Cc2ccc(Cl)cc2)n1-c1ccc2c(c1)OCCO2,0.9%,8.1%,.,?,-18.3%,?
S=C(c1ccc(Br)cc1)N1CCN(Cc2ccccc2)CC1,-15.0%,-34.6%,.,?,11.2µM*,?
NCCCC[C@H](NC(=O)[C@H](CCCN=C(N)N)NC(=O)[C@H](CO)NC(=O)[C@H](CCCN=C(N)N)NC(=O)[C@@H](N)Cc1ccc(O)cc1)C(=O)N[C@@H](Cc1ccc(O)cc1)C(=O)N[C@@H](CO)C(=O)N[C@@H](CO)C(=O)N[C@@H](Cc1c[nH]c2ccccc12)C(=O)N[C@@H](Cc1ccc(O)cc1)C(=O)O,.,.,.,.,8.7%,.
CCN(CC)c1ccc(NC(=O)c2ccccc2F)cc1,-23.1%,-14.3%,?,?,-16.2%,44.7µM*
O=C(NCc1ccc(Cl)c(Cl)c1)c1ccco1,1.5%,28.5%,18.3%[59 µM],0.0%,18.2%,3.8%
O=C(O)c1cc([N+](=O)[O-])c(Sc2nc3ccccc3[nH]2)c([N+](=O)[O-])c1,.,26.0%,39.8µM*,-7.4%,50.1µM*,-7.1%
C=CCc1cccc([C@@H]2[C@@H](C)CC[C@H]3C(=O)N4[C@@H](c5cc(OC)c(OC)c(OC)c5)c5[nH]c6ccccc6c5C[C@H]4C(=O)N23)c1,-1.3%,.,50.1µM*,.,-3.8%,?
SMILES,L3MBTL1 block,HP1b chromo inh,G9a inh,JMJD2A Tudor,Sfp inh,BAZ2B block
COC(=O)CN1C(=S)N(c2ccc(Cl)cc2)C(=O)C1CC(=O)Nc1ccc(Cl)cc1 (configuration not stated),?,-13.3%,18.8%[59 µM],-5.3%,79.4µM*,?
O=C(c1ccccc1)c1ccccn1,.,30.4%,10.6%,-6.2%,0.1%,-0.9%
CCCCCCOc1ccc(N2C(=O)CC(SCCN)C2=O)cc1 (configuration not stated),0.9%,54.1%,?,-21.2%,-13.0%,-31.4%
COc1ccc(NC(=O)CN2CCN(CC(=O)Nc3ccccc3F)CC2)cc1OC,-6.0%,33.8%,44.7µM*!,-18.9%,9.8%,-5.2%
CC(C)c1ccc(Cc2cnc(NC(=O)c3ccc4c(c3)CC(c3ccccc3)OC4=O)s2)cc1 (configuration not stated),.,33.0%,3.1%[59 µM],-15.3%,.,-17.1%
CS(=O)(=O)Nc1ccc([N+](=O)[O-])cc1OC1CCCCC1,.,.,24.6%[59 µM],.,3.3%,.
CN(C)c1ccc(N=Cc2nc(-c3ccccc3)oc2OC(=O)c2cccc(Br)c2)cc1,-19.4%,-22.4%,31.6µM*,?,-3.3%,35.5µM*
COc1ccccc1OCCCOc1ccc(C)cc1Br,110.5%,223.1%,264.5%,115.2%,-0.2%,159.0%
O=C1CCCC(=O)N1c1ccc(O)cc1,-1.6%,6.1%,25.5%,-12.7%,24.8%,-20.9%
O=[N+]([O-])c1ccc2nc(NCCCO)nc(-c3ccccc3)c2c1,-1.0%,?,-0.3%[59 µM],?,?,-4.1%
COc1ccc(-c2cc3ccc(OCc4nn[nH]n4)cc3oc2=O)cc1OC,5.5%,59.6%,44.7µM*,-16.8%,25.7%,-5.9%
COc1ccc(C(=O)c2c(N)sc3c2CCN(C(=O)OC(C)(C)C)C3)cc1,.,-0.1%,?,?,79.4µM*,?
O=C1[C@@H]2Cc3c([nH]c4ccccc34)C(c3cccc(Br)c3)N2C(=O)CN1C1CCN(Cc2ccccc2)CC1 (some centres not stated),.,-28.9%,?,?,0.4%,-32.5%
CC(C)(C)C(=O)Nc1ccc2c(c1)C(=O)C(=O)c1ccccc1-2,.,41.9%,.,4.8%,.,.
O=C(OCc1nc2scc(-c3ccccc3)c2c(=O)[nH]1)c1cccc([N+](=O)[O-])c1,-5.5%,?,39.8µM*,?,?,-2.3%
CCOC(=O)c1cc(S(=O)(=O)Nc2ccc(OC)c(Cl)c2)[nH]n1,.,11.8%[57 µM],8.91µM*,-33.9%,.,56.2µM*
CCOC(=O)CCn1nc(C)c2c(C)n(-c3ccccc3)nc2c1=O,.,33.0%,4.8%[59 µM],2.3%,.,-2.6%
